EBNA-1 inh – blocks EBNA-1 binding to DNA. inhibition, % at 14.8 µM. EBNA-1 DNA binding, fluorescence polarization. actives 0.34% (n = 300,000); in the data active = inhibition above about 28%
EBV gp42 block – inhibitors of Epstein-Barr virus glycoprotein 42; Q1HVG2; Fluorescence polarization binding assay, mP read-out; inhibition, % (tested at 21.74 µM); actives 0.42% (n = 220,000); AID 1085; in the data active = inhibition above about 50%
MEX-5 binding – C. elegans MEX-5 TCR-2 RNA binding activity. AID 1832. activity score (negative = inhibition of binding), % at 10 µM. Q9XUB2. MEX-5/FITC-TCR2 RNA binding, fluorescence polarization; active compounds read low. actives 0.38% (n = 300,000);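 active = inhibition past about -25% in most replicates, and total fluorescence under double the plate's negative control median, limit read from the data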
Target sequence (Q9XUB2 whole entry, looked up): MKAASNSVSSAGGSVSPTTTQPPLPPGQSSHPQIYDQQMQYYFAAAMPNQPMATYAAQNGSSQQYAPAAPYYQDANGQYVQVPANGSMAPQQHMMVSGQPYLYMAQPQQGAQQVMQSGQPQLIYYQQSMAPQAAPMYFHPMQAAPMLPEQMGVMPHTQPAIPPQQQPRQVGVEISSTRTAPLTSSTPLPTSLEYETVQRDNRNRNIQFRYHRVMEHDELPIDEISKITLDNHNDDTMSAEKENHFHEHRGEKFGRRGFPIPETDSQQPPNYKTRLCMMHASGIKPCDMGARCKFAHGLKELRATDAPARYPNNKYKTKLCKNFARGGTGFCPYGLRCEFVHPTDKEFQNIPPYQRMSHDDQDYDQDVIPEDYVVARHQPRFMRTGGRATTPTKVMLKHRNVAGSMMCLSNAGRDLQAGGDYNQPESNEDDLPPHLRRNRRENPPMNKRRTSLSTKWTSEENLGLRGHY
ZTA counter – ZTA (EBV) inhibition in EBNA-1 counter-screen | AID 2234 | actives 0.15% (n = 320,000) | inhibition, % at 11 µM | ZTA-DNA binding, fluorescence polarization | P03206; in the data active = inhibition above about 33%
EBNA-1 confirm – EBNA-1 (EBV) inhibition, confirmation; shares compounds with EBNA-1 inh; inhibition, % at 14.8 µM; Recombinant EBNA-1 DBD, Cy5-DNA fluorescence polarization; actives 35% (n = 830);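 active = mean inhibition across replicates above a set limit taken from the earlier primary screen, cut at about 28% in these data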
ZTA DNA inh trip – counter-screen for EBNA-1 inhibitors: Epstein-Barr virus ZTA inhibitors, triplicate; 830 tested, under 10 active; inhibition, % at 11.1 µM; Zta-ZRE DNA binding, Cy5 fluorescence polarization; shares compounds with EBNA-1 inh;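 active = mean inhibition over triplicates above a set limit taken from the primary EBNA-1 screen, cut at about 37% in these data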;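 note: purified full length Zta protein with Cy5 labeled ZRE DNA probe; inhibitors lower polarization by freeing the labeled DNA probe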
Zta DNA confirm – EBV ZTA DNA binding inhibition, confirmation. shares compounds with ZTA counter. Zta-ZRE DNA binding, fluorescence polarization. inhibition, % at 11.1 µM. actives 30% (n = 320). AID 2361;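 active = mean inhibition across triplicate runs above the hit threshold derived for the original primary screen, cut at about 33% in these data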
EBNA-1 counter – counter-screen for ZTA inhibitors: EBNA-1 DNA binding inhibition; shares compounds with ZTA counter; fluorescence polarization; inhibition, % at 14.8 µM; 320 tested, under 10 active; AID 2362; call rule not given here
Numbers stand for hits; n = inactive; x = no result given; + = active, no number. Sampled rows, rich in hits. Any-hit rate of the full collection: about 1%.

SMILES	EBNA-1 inh	EBV gp42 block	MEX-5 binding	ZTA counter	EBNA-1 confirm	ZTA DNA inh trip	others
O=S(=O)(Nc1cc(Sc2cccc3cccnc23)c(O)c2ccccc12)c1ccc(F)cc1	32.7	n	n	n	n	n
COc1ccc(NC2CCCN(C(=O)c3ccccc3N3CCOCC3)C2)cc1OC (stereo not given)	n	x	n	n	x	x
CSCC[C@H](N)C(=O)N1CCC(C(=O)N[C@H](C)C(=O)Nc2ccc(C(C)C)cc2)CC1	n	x	n	n	x	x
O=C(CN1C(=O)c2ccccc2C1=O)OCC(=O)c1ccc(F)cc1	n	x	n	n	x	x
Cc1ccc(-n2nc3cc(C)c(N)cc3n2)cc1	n	n	n	n	x	x
O=S(=O)(c1ccc2nc(-c3ccccc3)[nH]c2c1)N1CCN(c2ccc(Cl)cc2)CC1	36.8	n	n	n	n	n
CC1(C)Cc2c(c(-c3ccccc3Cl)[nH]c(=O)c2C#N)CO1	n	n	n	n	x	x
Cn1ccnc1SCC(=O)NC1(C#N)CCCCC1	n	x	n	n	x	x
CCOc1ccc(NC(=O)c2cc3cc4ccc(OC)cc4nc3o2)cc1	29	n	n	n	45	n
Cc1nn(CC(=O)NCc2ccccc2)c(=O)c2ccccc12	n	n	n	n	x	x
Cc1sc2nc(SCC(=O)NCc3ccco3)n(Cc3ccccc3)c(=O)c2c1C	n	n	n	n	x	x
Cc1[nH]c2ccccc2c1/C=C/C(=O)c1ccncc1	38	n	n	n	n	n
COc1ccc(-c2nc(SCC(=O)Nc3nccs3)c(-c3ccc(Cl)cc3)[nH]2)cc1	73.4	n	n	n	32.1	n
Cc1ccc(C(=O)C2CCN(S(=O)(=O)c3ccc(C(=O)O)cc3)CC2)cc1	n	x	n	n	x	x
CN(C(=O)c1cccc(C#N)c1)c1nnc(C2CCCO2)s1 (stereo not given)	n	n	n	110	x	x	Zta DNA confirm=n;EBNA-1 counter=n
COc1ccc(N=Cc2c(O)n(-c3ccc(OC)cc3)c(=O)c3ccccc23)cc1	65.2	n	n	n	55.7	n
Cc1ccc(C(=O)CCC(=O)Nc2ccc(C)cn2)cc1	x	x	x	n	x	x
Cc1ccccc1/C=N/NC(=O)c1ccc(-n2cnnn2)cc1	x	x	x	n	x	x
NC(=O)c1c(-c2ccc(Cl)cc2Cl)csc1NC(=O)Cc1ccccc1	28.9	n	n	n	n	n
Cc1cccc(C)c1NC(=O)Cn1nnc(C(=O)Nc2ccc(F)cc2F)c1N	28.0	x	n	n	29.2	n
COC(=O)[C@@H](NC(=O)NC1CCN(Cc2ccccc2)CC1)C(C)C	n	n	n	n	x	x
O=C(Nc1ccc(Oc2ccc3c(c2)C(=O)N(c2ccc(O)cc2)C3=O)cc1)c1cccs1	28.4	n	n	n	55.3	n
Cc1csc(NC(=O)CSc2nc3sc(C)c(C)c3c(=O)[nH]2)n1	52.8	n	n	n	n	n
Cc1ccc(N2C(=O)CC(N(CCc3ccccc3)C(=S)Nc3ccc(N(C)C)cc3)C2=O)cc1 (stereo not given)	57	n	n	n	n	n
COC(=O)c1ccc(Nc2cc(C)nc(-c3ccccc3O)n2)cc1	29.4	n	n	n	n	n
SMILES	EBNA-1 inh	EBV gp42 block	MEX-5 binding	ZTA counter	EBNA-1 confirm	ZTA DNA inh trip	others
O=C(Nc1ccccn1)c1ccc(S(=O)(=O)N2CCCCCC2)cc1	n	x	n	n	x	x
CC(C)Cn1cc(C(=O)NCc2cccs2)c2c3ccccc3n(C)c2c1=O	37.8	n	n	n	n	n
C#CCOCCOCCOCCNc1nc(N2CCN(C(=O)CCCCCCCCCCNC(=O)[C@@H](CCC(=O)O)n3cc(CCCCCN)nn3)CC2)nc(N2CCN(C(=O)CCCCCCCCCCNC(=O)[C@H](CO)n3cc(CCCSC)nn3)CC2)n1	n	x	x	n	x	x
O=C(NCCc1nc2ccc(Cl)cc2[nH]1)C1CCC(=O)N(Cc2cccc(F)c2)C1 (stereo not given)	n	x	n	n	x	x
Cc1cc(S(=O)(=O)NC2CCCCC2)ccc1OCC(=O)NCC1CCCO1 (stereo not given)	n	n	n	n	x	x
COc1ccc(-c2nnn(CC(=O)N(CC(=O)NCCC(C)C)Cc3cccs3)n2)cc1OC	30.3	n	n	n	n	n
Cc1nnc(NC(=O)c2sc3nc(-c4cccs4)cc(C(F)(F)F)c3c2N)s1	n	n	n	n	x	x
O=C1CC(c2ccc(O)cc2)Oc2cc(O)cc(O)c21 (stereo not given)	n	n	n	n	x	x
O=C1CNC(=S)N1CCOc1ccccc1	n	n	n	n	x	x
COc1ccc(CCNC(=O)C2c3ccccc3C(=O)N2CCC(C)C)cc1OC (stereo not given)	n	x	n	75	x	x	Zta DNA confirm=n;EBNA-1 counter=n
C#CCOCCOCCOCCNc1nc(N2CCN(C(=O)CCCCCCCCCCNC(=O)[C@H](CCCCN)n3cc(C)nn3)CC2)nc(N2CCN(C(=O)CCCCCCCCCCNC(=O)[C@H](CCCN=C(N)N)n3cc(C[C@@H](C)CC)nn3)CC2)n1	n	x	x	51	x	x	Zta DNA confirm=47;EBNA-1 counter=n
Cc1cccc(C(=O)N/N=C/c2ccc(OC3CSC3)cc2)c1	35	n	n	n	n	n
CC(Oc1ccc(C(=O)c2ccc(F)cc2)cc1)C(=O)N1CCOCC1 (stereo not given)	n	x	n	n	x	x
O=C(CNC(c1ccccc1)c1ccccc1)NCc1ccccc1Cl	n	x	n	n	x	x
C#CCOCCOCCOCCNc1nc(N2CCN(C(=O)CCCCCCCCCCNC(=O)[C@H](CCCCN)n3cc(C)nn3)CC2)nc(N2CCN(C(=O)CCCCCCCCCCNC(=O)[C@@H]([C@H](C)O)n3cc(C)nn3)CC2)n1	n	x	x	40	x	x	Zta DNA confirm=n;EBNA-1 counter=n
CCOc1cc(CNc2ccc(N3CCCCC3)cc2)cc(Br)c1OCC(=O)NC(C)(C)C	n	n	n	n	x	x
O=[N+]([O-])c1ccc(-n2cc(-c3ccccc3)nn2)cc1	n	x	n	n	x	x
Cc1ccc2c(c1)N1C(=O)c3ccccc3C1C1=C(CC(C)(C)CC1=O)N2 (stereo not given)	92.8	n	n	n	n	n
COc1ccccc1C(=O)Nc1nnc(-c2ccc(F)cc2)s1	+	x	n	n	n	n
